These results are taken from PubChem BioAssay.

The target of assay [1] is Platelet-activating factor acetylhydrolase (Homo sapiens) (UniProt Q13093). The assay can be described thus: pPAFAH (PLA2G7) enzyme inhibitors, confirmation, biochemical, fluorescence polarization, human (AID 463230;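 active = mean inhibition of the triplicate above the hit cutoff set for the earlier primary screen, cut at about 25% in these data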;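 also: 0% = enzyme with DMSO and 100% = wells lacking pPAFAH enzyme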). The note with it: recombinant pPAFAH, FP-Rh probe fluorescence polarization; at 3.39 µM; stronger effect = higher value.
For assay [2], the target named is Protein phosphatase methylesterase 1 (Homo sapiens) (UniProt Q9Y570). The assay can be described thus: PME-1 inhibitor activity retest, confirmation, biochemical, fluorescence polarization, FP-Rh probe, triplicate (AID 2171;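 active = inhibition above the hit cutoff set in the earlier primary screen, cut at about 27% in these data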;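 also: 0% = enzyme with DMSO and 100% = wells lacking PME-1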). The following applies: recombinant PME-1, FP-Rh probe fluorescence polarization; at 5.9 µM; stronger effect = higher value.
In assay [3] the target is Nuclear receptor coactivator 3 (Homo sapiens) (UniProt Q9Y6Q9). The assay can be described thus: SRC3 coactivator transcriptional activity inhibitors, confirmation, cell-based, luminescence, quadruplicate (AID 588792).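 Also: 0% = DMSO treated cells and 100% = gossypol at 36 µM.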 The following applies: HEK293 GAL4-SRC3 luciferase reporter, at 3.6 µM, stronger effect = higher value.
The test system of assay [4] is transactivating tegument protein VP16 (Human herpesvirus 1), Gal4-VP16 luciferase reporter. The assay can be described thus: VP16 transactivation inhibitors, counter-screen for SRC3 inhibitor project, cell-based, luminescence, high throughput (AID 588794; in the data active = inhibition above about 30%). The note with it: mammalian cells, VP16-driven luciferase reporter luminescence; at 3.6 µM; stronger effect = higher value.

Assay [5] can be described thus: StAR promoter reporter inhibitors, counter-screen for LRH-1 inverse agonist project, cell-based, luminescence, high throughput (AID 651611; in the data active = inhibition above about 28%). The note with it: StAR promoter luciferase reporter counterscreen, at 3.6 µM, stronger effect = higher value.
In assay [6] the target is Nuclear receptor subfamily 5 group A member 2 (Homo sapiens) (UniProt O00482). The assay can be described thus: LRH-1 (NR5A2) inverse agonists, retest, confirmation, cell-based, luminescence (AID 651613; in the data active = inhibition above about 42%;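 also: HEK293T cells co-transfected with LRH-1 and StAR promoter luciferase reporter; 0% = vehicle wells and 100% = parental cells lacking receptor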). The note with it: cell-based LRH-1 luciferase reporter, inverse agonism; at 3.6 µM; stronger effect = higher value.
In assay [7] the target is Steroidogenic factor 1 (Homo sapiens) (UniProt Q13285). Briefly: SF1 (NR5A1) inverse agonists, counter-screen for LRH-1 inverse agonist project, cell-based, luminescence, high throughput (AID 651614; in the data active = inhibition above about 44%;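 also: cells cotransfected with StAR promoter reporter and SF1 expression vector; 0% = vehicle on cells with receptor and 100% = vehicle on cells lacking receptor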). The note with it: cell-based SF1 luciferase reporter, at 3.6 µM, stronger effect = higher value.
The nature of assay [8]: VP16 transactivation reporter inhibitors, counter-screen for LRH-1 inverse agonist project, cell-based, luminescence, high throughput (AID 651615; in the data active = inhibition above about 33%). The note with it: Gal4-VP16 luciferase reporter cells, at 3.6 µM, stronger effect = higher value.
For assay [9], the target named is Nuclear receptor coactivator 1 (Homo sapiens) (UniProt Q15788). The assay can be described thus: SRC1 coactivator transcriptional activity inhibitors, confirmation, cell-based, luminescence, quadruplicate (AID 588820;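 active = mean inhibition above 46.68%, the untreated control wells mean plus 3 SD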;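 also: 0% = DMSO wells and 100% = gossypol 36 µM treated wells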). The following applies: HEK293 GAL4-SRC1 luciferase reporter, at 3.6 µM, stronger effect = higher value.
A short description of assay [10]: VP16 transactivation inhibitors, counter-screen for SRC1 inhibitor project, cell-based, luminescence, high throughput (AID 588824; in the data active = inhibition above about 25%). The following applies: cell-based VP16 transactivation luciferase luminescence; at 3.6 µM; stronger effect = higher value.

The structures appear in SMILES notation. Values without a mark were called inactive. The list shows a part of the results. The source made the active and inactive calls.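 The calls were made as follows, unless noted: active = mean inhibition over 43.08%, the solvent-only control mean plus 3 SD; inactive = the rest.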

Nuclear receptor coactivator 1 (Homo sapiens), sequence (Q15788 whole entry, looked up, the tested form may be a part): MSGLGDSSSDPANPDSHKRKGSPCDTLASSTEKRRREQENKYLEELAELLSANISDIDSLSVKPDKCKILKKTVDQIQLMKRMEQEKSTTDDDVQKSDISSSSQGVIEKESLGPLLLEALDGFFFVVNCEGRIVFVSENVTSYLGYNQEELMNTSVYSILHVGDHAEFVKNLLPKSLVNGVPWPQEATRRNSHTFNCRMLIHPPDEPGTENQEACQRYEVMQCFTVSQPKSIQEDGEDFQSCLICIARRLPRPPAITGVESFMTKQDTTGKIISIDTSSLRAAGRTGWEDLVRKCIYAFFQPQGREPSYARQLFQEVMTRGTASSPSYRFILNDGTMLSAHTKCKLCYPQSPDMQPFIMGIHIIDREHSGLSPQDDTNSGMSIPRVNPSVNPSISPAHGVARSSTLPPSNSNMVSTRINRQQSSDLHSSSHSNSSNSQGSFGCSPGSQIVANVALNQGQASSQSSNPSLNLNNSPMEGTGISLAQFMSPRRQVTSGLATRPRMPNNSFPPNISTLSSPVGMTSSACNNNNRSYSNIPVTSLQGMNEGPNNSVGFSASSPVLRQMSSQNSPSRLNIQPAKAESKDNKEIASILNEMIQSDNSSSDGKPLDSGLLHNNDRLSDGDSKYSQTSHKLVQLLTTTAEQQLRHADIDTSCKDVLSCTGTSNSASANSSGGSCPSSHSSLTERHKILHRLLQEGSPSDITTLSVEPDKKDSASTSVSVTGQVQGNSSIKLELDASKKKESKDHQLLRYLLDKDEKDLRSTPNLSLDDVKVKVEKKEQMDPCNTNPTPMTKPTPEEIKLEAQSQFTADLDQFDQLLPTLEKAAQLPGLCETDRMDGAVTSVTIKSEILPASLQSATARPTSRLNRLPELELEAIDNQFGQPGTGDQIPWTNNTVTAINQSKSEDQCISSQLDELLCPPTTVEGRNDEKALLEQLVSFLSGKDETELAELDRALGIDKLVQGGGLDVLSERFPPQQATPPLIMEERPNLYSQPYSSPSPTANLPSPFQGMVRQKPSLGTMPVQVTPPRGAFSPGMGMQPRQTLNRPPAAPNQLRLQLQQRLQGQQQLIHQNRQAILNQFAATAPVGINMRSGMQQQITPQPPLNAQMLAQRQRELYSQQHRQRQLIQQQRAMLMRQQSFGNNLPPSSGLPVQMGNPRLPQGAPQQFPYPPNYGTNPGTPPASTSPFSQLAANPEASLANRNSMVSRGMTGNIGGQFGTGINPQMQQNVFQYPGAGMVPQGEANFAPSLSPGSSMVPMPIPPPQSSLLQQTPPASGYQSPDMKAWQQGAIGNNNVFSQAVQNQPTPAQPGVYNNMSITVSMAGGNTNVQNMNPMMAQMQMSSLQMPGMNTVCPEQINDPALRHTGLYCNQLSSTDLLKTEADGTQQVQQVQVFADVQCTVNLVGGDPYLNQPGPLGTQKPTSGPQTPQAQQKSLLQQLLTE
Nuclear receptor coactivator 3 (Homo sapiens), sequence (Q9Y6Q9 whole entry, looked up, the tested form may be a part): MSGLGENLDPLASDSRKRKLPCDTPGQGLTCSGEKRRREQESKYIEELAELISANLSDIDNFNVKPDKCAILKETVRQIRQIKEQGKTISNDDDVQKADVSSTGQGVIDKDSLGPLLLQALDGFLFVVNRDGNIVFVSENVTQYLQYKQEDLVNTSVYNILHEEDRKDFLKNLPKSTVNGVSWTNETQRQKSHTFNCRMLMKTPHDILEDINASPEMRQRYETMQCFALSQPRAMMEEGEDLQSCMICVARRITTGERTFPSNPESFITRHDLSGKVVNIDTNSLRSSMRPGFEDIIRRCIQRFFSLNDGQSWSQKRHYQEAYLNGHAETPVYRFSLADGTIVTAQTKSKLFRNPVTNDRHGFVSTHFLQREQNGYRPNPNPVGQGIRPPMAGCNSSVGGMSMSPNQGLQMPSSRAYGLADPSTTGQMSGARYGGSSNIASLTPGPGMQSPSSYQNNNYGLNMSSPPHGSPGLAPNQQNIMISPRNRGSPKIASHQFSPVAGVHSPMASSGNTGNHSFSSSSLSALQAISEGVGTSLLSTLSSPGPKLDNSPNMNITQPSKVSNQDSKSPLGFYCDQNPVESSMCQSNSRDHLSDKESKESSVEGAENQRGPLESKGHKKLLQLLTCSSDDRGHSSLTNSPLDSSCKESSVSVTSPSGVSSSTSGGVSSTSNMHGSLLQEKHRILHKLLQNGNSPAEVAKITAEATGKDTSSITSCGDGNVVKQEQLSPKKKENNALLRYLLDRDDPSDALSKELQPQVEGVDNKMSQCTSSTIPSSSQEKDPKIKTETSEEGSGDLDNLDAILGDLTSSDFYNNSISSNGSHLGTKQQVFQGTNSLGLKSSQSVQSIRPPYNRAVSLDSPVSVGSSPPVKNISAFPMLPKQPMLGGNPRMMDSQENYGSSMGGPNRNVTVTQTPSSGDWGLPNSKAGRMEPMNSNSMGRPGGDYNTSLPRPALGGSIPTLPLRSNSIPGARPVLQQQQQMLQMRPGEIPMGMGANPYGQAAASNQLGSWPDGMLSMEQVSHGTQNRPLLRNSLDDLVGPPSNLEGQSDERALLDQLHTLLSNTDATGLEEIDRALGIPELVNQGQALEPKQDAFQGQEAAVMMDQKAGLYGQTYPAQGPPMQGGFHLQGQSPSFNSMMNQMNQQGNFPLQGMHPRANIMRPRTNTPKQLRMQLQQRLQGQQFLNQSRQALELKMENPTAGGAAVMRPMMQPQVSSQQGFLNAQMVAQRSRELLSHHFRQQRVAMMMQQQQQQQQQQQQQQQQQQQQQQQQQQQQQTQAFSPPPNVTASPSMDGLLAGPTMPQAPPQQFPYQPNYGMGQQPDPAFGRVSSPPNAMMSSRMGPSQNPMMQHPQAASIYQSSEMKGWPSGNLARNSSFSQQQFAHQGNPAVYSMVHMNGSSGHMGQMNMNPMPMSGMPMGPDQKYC
Protein phosphatase methylesterase 1 (Homo sapiens), sequence (Q9Y570 whole entry, looked up, the tested form may be a part): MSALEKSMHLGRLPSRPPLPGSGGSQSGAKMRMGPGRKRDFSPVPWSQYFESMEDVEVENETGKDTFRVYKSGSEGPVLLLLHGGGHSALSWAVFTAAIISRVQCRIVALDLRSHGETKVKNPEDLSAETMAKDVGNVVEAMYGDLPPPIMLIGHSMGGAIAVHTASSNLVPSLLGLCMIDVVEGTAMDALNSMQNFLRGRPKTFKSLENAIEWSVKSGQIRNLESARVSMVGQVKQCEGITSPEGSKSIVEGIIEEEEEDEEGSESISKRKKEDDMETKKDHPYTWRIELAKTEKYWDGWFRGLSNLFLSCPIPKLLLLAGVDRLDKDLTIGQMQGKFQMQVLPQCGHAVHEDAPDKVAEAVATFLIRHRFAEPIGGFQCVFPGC
Platelet-activating factor acetylhydrolase (Homo sapiens), sequence (Q13093 whole entry, looked up): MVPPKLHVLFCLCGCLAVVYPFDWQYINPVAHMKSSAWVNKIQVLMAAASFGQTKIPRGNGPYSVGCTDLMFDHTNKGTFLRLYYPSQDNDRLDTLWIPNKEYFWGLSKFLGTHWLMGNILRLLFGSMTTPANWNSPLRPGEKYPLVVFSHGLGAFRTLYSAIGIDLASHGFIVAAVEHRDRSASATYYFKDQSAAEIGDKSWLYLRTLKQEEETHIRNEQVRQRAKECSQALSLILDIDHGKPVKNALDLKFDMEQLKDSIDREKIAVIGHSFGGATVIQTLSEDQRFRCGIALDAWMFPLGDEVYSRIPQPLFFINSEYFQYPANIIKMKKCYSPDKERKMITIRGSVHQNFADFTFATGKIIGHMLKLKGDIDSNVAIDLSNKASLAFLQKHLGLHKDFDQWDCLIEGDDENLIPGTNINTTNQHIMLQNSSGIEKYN
Steroidogenic factor 1 (Homo sapiens), sequence (Q13285 whole entry, looked up, the tested form may be a part): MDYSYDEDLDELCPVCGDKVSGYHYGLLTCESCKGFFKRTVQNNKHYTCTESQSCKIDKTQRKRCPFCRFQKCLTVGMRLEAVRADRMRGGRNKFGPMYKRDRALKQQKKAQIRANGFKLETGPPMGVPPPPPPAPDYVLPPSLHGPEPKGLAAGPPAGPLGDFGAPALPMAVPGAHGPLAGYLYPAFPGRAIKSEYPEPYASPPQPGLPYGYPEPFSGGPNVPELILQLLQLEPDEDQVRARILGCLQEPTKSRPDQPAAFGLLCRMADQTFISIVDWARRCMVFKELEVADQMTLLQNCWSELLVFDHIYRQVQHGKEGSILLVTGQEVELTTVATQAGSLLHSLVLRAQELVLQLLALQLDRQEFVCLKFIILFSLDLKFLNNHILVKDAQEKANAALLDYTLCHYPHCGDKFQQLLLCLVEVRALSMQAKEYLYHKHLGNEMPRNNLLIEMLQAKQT
Nuclear receptor subfamily 5 group A member 2 (Homo sapiens), sequence (O00482 whole entry, looked up): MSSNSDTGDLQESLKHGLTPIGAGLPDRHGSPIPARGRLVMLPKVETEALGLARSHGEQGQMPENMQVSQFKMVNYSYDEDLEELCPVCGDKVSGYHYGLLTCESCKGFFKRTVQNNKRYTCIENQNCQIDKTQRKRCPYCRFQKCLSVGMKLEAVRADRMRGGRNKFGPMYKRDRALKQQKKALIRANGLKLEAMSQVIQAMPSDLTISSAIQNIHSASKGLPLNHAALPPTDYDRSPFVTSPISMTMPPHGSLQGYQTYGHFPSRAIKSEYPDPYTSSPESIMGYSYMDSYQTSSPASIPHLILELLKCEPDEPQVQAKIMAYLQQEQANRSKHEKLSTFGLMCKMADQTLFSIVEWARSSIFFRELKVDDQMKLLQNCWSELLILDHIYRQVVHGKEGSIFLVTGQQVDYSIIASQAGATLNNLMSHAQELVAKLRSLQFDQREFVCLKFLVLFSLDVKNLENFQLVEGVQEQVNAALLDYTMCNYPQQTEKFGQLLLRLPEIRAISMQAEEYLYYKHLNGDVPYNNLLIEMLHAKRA

In the case of `NCCc1ccc(S(=O)(=O)F)cc1`, the inhibition in assay [1] was 71.9% (active).

`CCOC(=O)c1c(NS(=O)(=O)c2ccccc2)n(CCCOC)c2nc3ccccc3nc12`: in assay [2], the inhibition is 0.94%.

For the molecule `CC/C(=N\Nc1ccccc1)c1c(O)[nH]c(=O)[nH]c1=O`, the inhibition in assay [3] was 14.7%; in assay [4] it was 20.4%.

As for `COc1ccc(OC(=O)N(C)C)c(CN(C)C)c1`, the results for the inhibition in [3] and in assay [4] were 5.12% and -6.66%, respectively.

In the case of `O=c1[nH]c(=S)[nH]c(O)c1N=Nc1ccc(S(=O)(=O)N2CCc3ccccc32)cc1`, the inhibition in assay [2] was 46% (active); in [5] it was 35% (active); in [6], 49.8% (active); in assay [7] it was 47.9% (active); in assay [8], 7.96%.

As for `Cc1cc(C)cc(NC2=NCCCS2)c1`, the figures for the inhibition in assay [3] and in assay [4] were -10.4% and 1.9%, respectively.

Take `Cc1cccc(C)c1-n1nnnc1C(c1cc2ccccc2o1)N1CCC(n2c(=O)[nH]c3ccccc32)CC1` (stereo unspecified): the inhibition is 23.8% in assay [3], 41.3% (active) in [4], 7.31% in assay [9] and 25.9% (active) in [10].

Regarding `O=C1/C(=C/c2ccccc2)C[C@@]2(O)[C@H]3Cc4ccc(O)c5c4[C@@]2(CCN3CC2CC2)C1O5` (stereo partly specified), the inhibition in assay [3] is 92.8% (active); in assay [4], 73.1% (active); in assay [9], 85.4% (active); in assay [10], 73.2% (active).

On to `COC(=O)C1CN(C#N)N(c2ccc(Cl)cc2)C12c1ccccc1-c1ccccc12` (stereo unspecified), for which the results for the inhibition in [3] and in [4] were 13.6% and 33.5% (active), respectively.

On to `O=c1[nH]c2ccccc2n1C1CCN(C(CCc2ccccc2)c2nnnn2C2CCCC2)CC1` (stereo unspecified), for which the inhibition in assay [3] is 23.4%; in assay [4] it was 7.82%; in assay [9], -2.66%; in [10] it was 10.8%.

On to `O=c1[nH]c2ccccc2n1C1CCN(C(c2ccccc2)c2nnnn2-c2ccc3c(c2)OCCO3)CC1` (stereo unspecified), for which the inhibition in [3] was 41.3%; in [4] it was 14.1%; in [9] it was -15.1%; in [10], 16.1%.

In the case of `CCn1c(O)c(C=NCCN2CCOCC2)c(=O)n(CC)c1=S`, the results for the inhibition in assay [3] and in assay [4] were 9.7% and 7.94%, respectively.

With `O=c1[nH]c2ccccc2n1C1CCN(C(c2nnnn2Cc2ccccc2)C2CC2)CC1` (stereo unspecified), the results for the inhibition in assay [3] and in [4] were 22.8% and 20.9%, respectively.

As to `C=C1C(C)C2C(Cc3ccccc3)NC(=O)C23OC(=O)/C=C/C(O)CCCC(C)C/C=C/C3C1O` (stereo unspecified), the figures for the inhibition in assay [3] and in assay [4] were 10.6% and 22.1%, respectively.

As to `CCCCn1c(O)c(C(C)=Nc2ccc(C(=O)O)cc2)c(=O)[nH]c1=O`, the inhibition in assay [3] was 1.79%; in assay [4] it was 12.1%.

Consider `CC1=CC2/C=C(\C)CCC(O)C(O)/C=C/C(=O)C23C(=O)NC(CC(C)C)C3C1C` (stereo unspecified), for which the inhibition in assay [3] was 36%; in assay [4], 54.8% (active).

For `Cc1cc2c(C(C)C)c(O)c(O)c(C=O)c2c(O)c1-c1c(C)cc2c(C(C)C)c(O)c(O)c(C=O)c2c1O`, the inhibition in [3] is 5.58%; in assay [4], 22.2%.

As for `O=c1[nH]c2ccccc2n1C1CCN(C(CCc2ccccc2)c2nnnn2-c2ccc3c(c2)OCCO3)CC1` (stereo unspecified), the results for the inhibition in assay [3] and in [4] were 30.3% and 48.9% (active), respectively.

Regarding `N=c1c2c(n(Cc3ccc(Cl)cc3Cl)c3c1CCC3)CCCC2`, the inhibition is 43.5% (active) in assay [3], 62.9% (active) in assay [4], 41.2% in [9] and 63.4% (active) in assay [10].

As to `CSCCC(c1nnnn1-c1ccc2c(c1)OCCO2)N1CCC(n2c(=O)[nH]c3ccccc32)CC1` (stereo unspecified), the inhibition in assay [3] is 15%; in assay [4], 14.7%; in assay [9], -22.6%; in assay [10], 20.9%.

As to `Cc1ccc(N=C(/N=C(\N)N[N+](=O)[O-])Nc2ccc(C)cc2)cc1`, the results for the inhibition in assay [3] and in [4] were -0.99% and 1.74%, respectively.

As to `CSCCC(c1nnnn1Cc1ccccc1)N1CCC(n2c(=O)[nH]c3ccccc32)CC1` (stereo unspecified), the inhibition is 52.8% (active) in assay [3], 46.3% (active) in assay [4], 36.4% in assay [9] and 44.5% (active) in assay [10].

For the molecule `CC(=C1C(=O)c2ccccc2C1=O)N1CCN(CCN=Cc2c(O)n(C)c(=O)n(C)c2=O)CC1`, the inhibition in [3] is -8.5%; in assay [4], -5.29%.

Take `CCCCCCCn1c(=O)c(C(=O)Nc2cnccn2)c(O)c2ccccc21`: the inhibition in assay [3] is -22.1%; in assay [4] it was -5.22%.

Regarding `CC1=C(N2CC2)C(=O)C(CO)=C(N2CC2)C1=O`, the inhibition was 96.1% (active) in [3], 91.2% (active) in [4], 86.1% (active) in assay [9] and 93% (active) in assay [10].

On to `COC1=CC2C3Cc4ccc(OC)c(O)c4C2(CCN3C)CC1=O` (stereo unspecified), for which the inhibition in assay [3] was 7%; in assay [4], 11.3%.

As for `COc1cccc(C(c2nnnn2Cc2ccccc2)N2CCC(n3c(=O)[nH]c4ccccc43)CC2)c1OC` (stereo unspecified), the inhibition in assay [3] is 25.4%; in assay [4], 8.5%; in [9], -25.2%; in [10], 20.2%.

Turning to `Cc1cc(C)n(-c2ccc(NN=C(C#N)C#N)cc2)n1`, the inhibition in [3] was 43.3% (active); in assay [4], 61.8% (active).

Regarding `CC(C)[C@H]1C(=O)O[C@H](C(C)C)C(=O)N(C)[C@@H](C(C)C)C(=O)O[C@H](C(C)C)C(=O)N(C)[C@@H](C(C)C)C(=O)O[C@H](C(C)C)C(=O)N1C`, the inhibition was 75% (active) in assay [3], 86.1% (active) in assay [4], 59.5% (active) in assay [9] and 84.9% (active) in assay [10].

Consider `COc1ccc(-n2nnnc2C(c2cccc3ccccc23)N2CCC(n3c(=O)[nH]c4ccccc43)CC2)cc1` (stereo unspecified), for which the inhibition in assay [3] is -24.1%; in [4] it was 4.21%.
